Consider 99 compounds from PubChem BioAssay AID777 (Sanford-Burnham Center for Chemical Genomics, 2007).

Among all 96,000 compounds or so, about 19,000 (20%) were called active.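 The calls were made as follows: active = blocking of liver enzyme CYP2C9 beyond about 50% at 5 µM (limit read from the data); inactive = the rest.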 The list is a sample of the results.

In the test the target is Cytochrome P450 2C9 (Homo sapiens) (UniProt P11712). Description: blockers of cytochrome P450 2C9 activity – biochemical, luminescence, ADME assay, primary screen (AID 777). Particulars: CYP2C9 Supersomes, luciferin-H conversion, at 5 µM, stronger effect = higher value.
Cytochrome P450 2C9 (Homo sapiens), sequence (P11712 whole entry, looked up): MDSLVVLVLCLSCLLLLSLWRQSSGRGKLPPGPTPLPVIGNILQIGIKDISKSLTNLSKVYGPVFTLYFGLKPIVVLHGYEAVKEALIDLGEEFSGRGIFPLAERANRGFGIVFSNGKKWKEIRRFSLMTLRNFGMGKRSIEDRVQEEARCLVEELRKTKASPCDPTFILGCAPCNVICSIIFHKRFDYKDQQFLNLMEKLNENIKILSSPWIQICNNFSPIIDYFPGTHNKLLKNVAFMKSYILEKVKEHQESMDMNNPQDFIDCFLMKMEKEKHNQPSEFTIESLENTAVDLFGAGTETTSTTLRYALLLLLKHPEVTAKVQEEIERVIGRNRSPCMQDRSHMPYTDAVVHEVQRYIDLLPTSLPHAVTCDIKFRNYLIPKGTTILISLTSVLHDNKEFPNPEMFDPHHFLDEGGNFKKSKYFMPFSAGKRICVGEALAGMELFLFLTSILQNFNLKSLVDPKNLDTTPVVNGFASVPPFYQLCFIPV
A word on the inhibition: it is the drop in the measured response relative to a control, in per cent. As to `COC(=O)/C=C/C(=O)NCc1ccco1`, the inhibition was 1.2% (inactive).
For `CCOC(=O)c1c(C)c(C(=O)NCCc2ccc(S(N)(=O)=O)cc2)c(C)n1CC`, the inhibition is 16.4% (inactive).
The same measure for `CC(=O)c1cc2c(cc1N)OCO2`: 3.4% (inactive); for `CCC(=O)Nc1ccc(S(=O)(=O)NCC2CCCO2)cc1` (centres undefined): -1.7% (inactive).
As to `COc1ccc(CC(=O)n2nc(-c3cccnc3)nc2N)cc1`, the inhibition is 9% (inactive).
Consider `O=C(N/N=C/c1ccsc1)c1cc(O)cc(O)c1`, for which the inhibition was 5.4% (inactive).
The same measure for `CN1CCN(S(=O)(=O)c2ccc(N3CCN(S(=O)(=O)c4cccs4)CC3)nc2)CC1`: 49.3% (inactive).
For the compound `Cc1nn(C)c(Oc2ccccc2)c1[N+](=O)[O-]`, the inhibition is 29.1% (inactive).
The same measure for `CC(=O)Oc1cc2c(C(=O)NCCN3CCOCC3)c(C)oc2c2ccccc12`: 24.6% (inactive); for `C=C1c2cc(CC)ccc2NC(=O)N1c1ccc(C)cc1`: 10.6% (inactive).
On to `Cc1ccc(C)n1C(Cc1ccccc1)C(=O)O` (centres undefined), for which the inhibition was 28.3% (inactive).
The same measure for `CCOC(=O)CCc1c(C)c2ccc(OCc3nn[nH]n3)c(C)c2oc1=O`: 86.3% (active).
In the case of `CCOC(=O)c1[nH]cnc1C(=O)NC1CCCCC1`, the inhibition was 28.5% (inactive).
Turning to `COc1ccc(CCNC(=O)CCCCn2c(=O)[nH]c3ccccc3c2=O)cc1OC`, the inhibition was 68.4% (active).
`Cc1ccc(Cc2cnc(NC(=O)/C(C#N)=C/c3ccc(-c4cccc([N+](=O)[O-])c4)o3)s2)cc1`: the inhibition is 25.6% (inactive).
As to `Cc1cc(NC(=O)Nc2ccccc2)n(-c2ccccc2)n1`, the inhibition was 14.5% (inactive).
Take `Cc1ccc(S(=O)(=O)Cn2nnnc2CN2CCN(Cc3ccc4c(c3)OCO4)CC2)cc1`: the inhibition is 29.7% (inactive).
With `CCOc1cccc(=O)c2c(C)n(CC3CCCO3)c(C)c12` (centres undefined), the inhibition was 59.7% (active).
For the compound `COc1ccc(NC(=O)COC(=O)Cn2c(C)nc3ccccc32)cc1OC`, the inhibition is -9.8% (inactive).
As for `COc1ccc2c(Cl)c(C(=O)NCc3ccco3)sc2c1`, the inhibition is -31.6% (inactive).
With `O=C(COC(=O)C12CC3CC(CC(C3)C1)C2)NCc1ccco1`, the inhibition is 35.4% (inactive).
Consider `CN(C)/C(CN1CCCCC1)=C1\N=C(c2ccccc2)OC1=O`, for which the inhibition was 20.2% (inactive).
As to `Cc1ccc(N2CCN(S(=O)(=O)N(C)C)CC2)cc1Cl`, the inhibition was 11% (inactive).
With `COc1cccc(Nc2ncccc2C(=O)O)c1`, the inhibition is -5.5% (inactive).
Then `O=C1c2ccccc2S(=O)(=O)N1CC(O)Cn1c2ccccc2c2ccccc21` (centres undefined), with 94.4% (active).
Consider `CCC(=O)N(Cc1ccccc1)c1ccccn1`, for which the inhibition is -7.1% (inactive).
Then `CSc1ccccc1C(=O)Nc1cccc(C(C)=O)c1`, with 27.8% (inactive); and `COCn1c(COc2ccccc2)nc2ccccc21`, with 43.7% (inactive); and `O=C1C2(c3ccccc3)CN(CCCO)CC1(c1ccccc1)CN(CCCO)C2`, with 7.8% (inactive).
Take `Cc1nc(-c2ccc(NC(=O)c3cccs3)cc2)cs1`: the inhibition is 20.2% (inactive).
Consider `Cc1ccc(C(=O)Nc2ccc3c(c2)OCO3)cc1S(=O)(=O)N1CCCCC1`, for which the inhibition was 93.3% (active).
The same measure for `CCOC(=O)c1c(C)n(C)c2ccc(OC)c(NC(=O)CN3CCC4(CC3)OCCO4)c12`: 18.3% (inactive); for `O=C(NC1CCc2ccccc21)C12CN(Cc3ccccc3)CC1C(c1cccc([N+](=O)[O-])c1)=NO2` (centres undefined): 42.7% (inactive).
Then `Cc1ccc(S(=O)(=O)c2c(COC(=O)c3cccc(Cl)c3)c(-c3ccccc3)nn2C)cc1`, with 49.8% (inactive); and `C=CCn1c(SCCOc2ccc(OC)cc2)nnc1C(NC(=O)c1ccc(OC)cc1)C(C)C` (centres undefined), with 58.8% (active).
`COc1ccc(C)cc1S(=O)(=O)NC1CCCCC1`: the inhibition is 22.8% (inactive).
`COC(=O)c1cc(C(=O)OC)cc(N2C(=O)CC(N3CCN(c4ccccc4)CC3)C2=O)c1` (centres undefined): the inhibition is 49% (inactive).
Regarding `C/C(=N\O)C1(C)N(O)C(C)(C)C(c2ccc(Br)cc2)=[N+]1[O-]` (centres undefined), the inhibition is -4.6% (inactive).
Then `O=C(O)CCC(=O)NCc1ccc(C(=O)O)cc1`, with 6.1% (inactive); and `Cn1c2ccccc2c2c(C(=O)N3CCN(c4ccc(F)cc4)CC3)cn(C3CCCC3)c(=O)c21`, with 89.6% (active).
As for `Cc1cccc(NC(=S)Nc2ccc(Br)cc2)c1`, the inhibition was 2.2% (inactive).
Take `Cn1c(SCc2c(F)cccc2Cl)nnc1-c1cnccn1`: the inhibition was -6% (inactive).
The same measure for `C(=N/N1CCN(c2ccccc2)CC1)/c1cccs1`: 40.3% (inactive); for `C=C(C)CSc1nnc(-c2ccc(C)cc2)n1N`: 1.1% (inactive); for `CCc1cc2c(=O)c(-c3ccon3)c(N)oc2cc1OC`: 0.5% (inactive).
The same measure for `COc1ccc(N(CC(=O)NC(C)(C)C)C(=O)c2ccco2)cc1`: 9.6% (inactive).
Regarding `CCOC(=O)Cn1c(=O)oc2cc(S(=O)(=O)N(C)Cc3ccco3)ccc21`, the inhibition was 28.8% (inactive).
With `Cc1noc(NS(=O)(=O)c2ccc(N/C=C/C(=O)c3ccccc3)cc2)c1C`, the inhibition was 93.9% (active).
Take `CS(=O)(=O)Nc1cccc(C2=NN(S(=O)(=O)c3ccccc3)C(c3cccs3)C2)c1` (centres undefined): the inhibition is 89.1% (active).
Then `O=C(CN1CCOCC1)Nc1ccccc1`, with 11.4% (inactive); and `Cc1cc(=O)n2nc(N3CCCC3C(=O)NCCCN3CC(C)CC(C)C3)sc2n1` (centres undefined), with 1.8% (inactive); and `CCC1=C/C(=C\c2ccc3c(c2)OCO3)C(=O)S1`, with 16.7% (inactive).
`O=c1c2ccccc2oc2nc(C3CCCCC3)n(Cc3ccco3)c(=O)c12`: the inhibition was 20.1% (inactive).
As to `Cc1nn(CCOc2ccccc2)c(=O)n1-c1ccccc1F`, the inhibition was -10% (inactive).
Consider `O=C(Nc1c2c(nn1-c1ccc(F)cc1)CS(=O)C2)C12CC3CC(CC(C3)C1)C2` (centres undefined), for which the inhibition is 14.4% (inactive).
On to `COc1ccc2c(c1)cc1n2CCN=C1NN`, for which the inhibition is 42.7% (inactive).
For the compound `CC/C(C)=N/Nc1nc2sc3c(c2c(=O)[nH]1)CC(C)(C)OC3`, the inhibition was 30.9% (inactive).
In the case of `Cc1ccc(CNC(=O)COc2ccc(S(=O)(=O)NC(C)C)cc2)cc1`, the inhibition was 52.7% (active).
On to `COc1ccc(OC)c(C(=O)CSc2nnc(-c3cccs3)o2)c1`, for which the inhibition was 54.4% (active).
`NC(=NC(=O)c1ccccc1)C1=C(O)CCC1=O`: the inhibition is 0% (inactive).
On to `NC(=O)CSc1oc(-c2cccs2)nc1S(=O)(=O)c1ccccc1`, for which the inhibition was 30.5% (inactive).
As to `N#Cc1c(N)sc2c1CCN(C(=O)OCc1ccccc1)C2`, the inhibition is 97.9% (active).
The same measure for `Cc1ccc(Oc2ccc(N)cc2)cc1`: 29.2% (inactive); for `Nc1nc(SCCOc2ccccc2)n[nH]1`: -8.6% (inactive); for `CCOC(=O)c1c(C)[nH]c(C)c1C(=O)CSc1nc(N)cc(N)n1`: -35.6% (inactive).
In the case of `O=C(CCN1c2ccccc2Sc2ccccc21)Nc1ccccc1`, the inhibition was 95.4% (active).
Then `O=C(Nc1cccc2ncccc12)c1ccc(-c2ccc(Cl)cc2Cl)o1`, with 5.6% (inactive).
The same measure for `C[C@@H](Nc1nc(-c2ccccc2)nc2c1oc1ccccc12)C(=O)O`: 11.2% (inactive); for `Cc1cc(C)n2nc(C(=O)NC(C)(C)C)nc2n1`: -10.2% (inactive); for `CC(C)=CC(=O)Nc1nnc(-c2ccc(F)cc2)s1`: 9% (inactive).
As for `O=C(Nc1ccc2ccccc2c1)Nc1ccc2snnc2c1`, the inhibition is 19.3% (inactive).
`CCn1c(SCC(=O)Nc2cc(C)c(Cl)cc2OC)nnc1-c1ccco1`: the inhibition is 61.9% (active).
On to `Cc1cc(N2CCCC2)n2nc(C)c(-c3ccccc3)c2n1`, for which the inhibition is -22.5% (inactive).
As to `CC(C)C(NC(=O)OCc1ccccc1)C(=O)OCC(=O)N1C(C)CCCC1C` (centres undefined), the inhibition is 1.2% (inactive).
In the case of `COc1cccc(OCCOc2cccc(/C=N/n3cnnc3)c2)c1`, the inhibition is 40% (inactive).
Take `CCN(c1ccccc1)S(=O)(=O)c1ccc(N)cc1`: the inhibition was -137% (inactive).
Take `CCCCCN(C(=O)NC(=O)Nc1ccccc1C)S(C)(=O)=O`: the inhibition was 32.9% (inactive).
Consider `COc1ccc(N2CCN(Cc3ccc(Br)s3)CC2)cc1`, for which the inhibition was 78.3% (active).
Turning to `C=CCNC(=O)c1sc(SC)cc1-c1ccc(Cl)cc1`, the inhibition is 64% (active).
Consider `O=C(Nc1ccc(Cl)cc1)OCc1cc(-c2ccccc2)on1`, for which the inhibition was 64.4% (active).
Then `Cc1cc(NC(=O)CS(=O)(=O)c2cn(C)c3ccccc23)no1`, with -20.5% (inactive).
Then `Cc1nc2ccccc2cc1OCc1ccc(F)cc1`, with 47.1% (inactive); and `Cc1cc(C)n(-c2c(F)c(F)c(COC(=O)c3ccccc3)c(F)c2F)n1`, with 2.6% (inactive); and `O=C1NC(c2ccncc2)Nc2sc3c(c21)CCCC3` (centres undefined), with 49.1% (inactive).
The same measure for `O=C(NCc1cn2ccsc2n1)Nc1ccc(Cl)cc1`: 13.6% (inactive); for `O=C(c1cc2c(s1)CCC2)N1CCN(c2ccccc2)CC1`: 54.4% (active); for `O=C(CCS(=O)(=O)Cc1ccccc1F)NCCCN1CCCCC1`: -0.3% (inactive).
In the case of `O=C(O)C1CCCN(S(=O)(=O)c2cccc3cccnc23)C1` (centres undefined), the inhibition was -20.2% (inactive).
The same measure for `Cc1cc(C(=O)CC#N)c(C)n1CC(F)(F)F`: 19.4% (inactive).
For `O=C(COC(=O)c1ccc2c(c1)OCCO2)NCc1ccccc1`, the inhibition was -9.3% (inactive).
The same measure for `CC1Cc2ccccc2N1CC(=O)Nc1ccc2c(c1)OC(F)(F)O2` (centres undefined): 71.6% (active).
The same measure for `COc1cccc(NC(=O)c2nn(C34CC5CC(CC(C5)C3)C4)cc2[N+](=O)[O-])c1`: 11.2% (inactive).
Then `CC(C)Oc1ccc(CCc2n[nH]c(=S)n2Cc2ccccc2)cc1`, with 16.2% (inactive).
Turning to `O=C(NC1(C(F)(F)F)NC(=O)N(Cc2cccnc2)C1=O)c1ccccc1Cl` (centres undefined), the inhibition was 2.6% (inactive).
With `Cc1nc(C)c(C(=O)N(c2ccc(C)c(C)c2)C(C(=O)NCc2ccco2)c2ccccc2)s1` (centres undefined), the inhibition was 46.6% (inactive).
Consider `CCC(c1nnnn1Cc1ccco1)N(CCc1ccccc1)Cc1cc2cccc(C)c2[nH]c1=O` (centres undefined), for which the inhibition is 29% (inactive).
Regarding `COc1ccc(Nc2oc(-c3ccccc3Cl)nc2C#N)cc1`, the inhibition was 47% (inactive).
For the compound `O=C(CSc1nnc(-c2cnccn2)n1Cc1ccco1)c1ccc(Cl)c(Cl)c1`, the inhibition was 28.8% (inactive).
`O=C(NCCCCO)C(F)(F)C(F)(F)C(F)(F)C(=O)NCCCCO`: the inhibition is -24.7% (inactive).
